Source: article PMC5540273 (PLoS ONE, 2017)

Each molecule was assayed on CDK7. Settings: concentration: 1 μM,replicates: in singlicate; n = 1.
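Also: KINOMEscan kinase panel screen.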

Compound	%Inh
FC(F)(F)c1cc(Br)cc(Nc2nccc(-c3cnn4ncccc34)n2)c1 [GW810578]	98.9%
Cn1ccc2ncnc(Oc3ccc(NC(=O)Nc4cccc(C(F)(F)F)c4)c(F)c3)c21	68%
COc1cc2ncn(-c3cc(OCC4CCCCC4)c(C(N)=O)s3)c2cc1OC [GSK204559]	86%
CN1CCN(CCNc2nc3cc(Oc4ccc(NC(=O)Nc5cc(C(F)(F)F)ccc5F)cc4)ccc3[nH]2)CC1.Cl.Cl [GW768504]	96.6%
CS(=O)c1ccc(-c2coc3ccc(-c4n[nH]c(=O)o4)cc23)cc1 (stereo not drawn)	38%
CN(c1cccc(CNc2nc(Nc3ccc4c(c3)CC(=O)N4)ncc2C(F)(F)F)c1)S(C)(=O)=O	53%
C[C@@H](Oc1cc(-n2cnc3ccc(-c4ccncc4)cc32)sc1C(N)=O)c1ccccc1Cl [GSK483724]	0%
c1ccc(Oc2ccc(Nc3ccnc4ccc(-c5ccccn5)cc34)cc2)cc1 [GW407034]	0%
COc1cc(Nc2nccc(N3CCC(NC(=O)c4cccc(C#N)c4)C3)n2)cc(OC)c1OC (stereo not drawn) [GSK1379751]	0%
COC(=O)Nc1nc2cc(Oc3ccc(NC(=O)Nc4cc(C(F)(F)F)ccc4Cl)cc3)ccc2[nH]1.Cl [GW697465]	89%
COc1cccc(OC)c1C(=O)Nc1cccc(-c2nn3ccccc3c2-c2ccnc(Nc3cccc(F)c3)n2)c1 [GSK361065]	22%
C[C@@H](Oc1cc(-n2cnc3cc(-c4cnn(C)c4)ccc32)sc1C(N)=O)c1ccccc1Cl [GSK580432]	0%
O=C(Nc1ccc(Oc2ccc3nc(NC(=O)C4CC4)cn3n2)c(F)c1)c1cccn(-c2ccccc2)c1=O	0%
Cn1cc(-c2cccc3c(N)c(C(N)=O)nnc23)cn1	26%
Cc1ccc2c(-c3ccnc(Nc4ccc(C(F)(F)F)cc4)n3)cnn2n1 [GW819776]	47%
Cl.Nc1n[nH]c2cc(-c3ccccn3)ccc12 [GSK2189892]	0%
C[C@@H]1CNc2c(sc3ccc4nc(-c5ccc(O)cc5)ccc4c23)C(=O)N1	82%
CC(=O)Nc1nc2cnc(Nc3cc(NC(=O)c4cccc(CC(C)(C)C#N)c4)ccc3C)nc2s1	36%
CC(C)S(=O)(=O)N1CCN(Cc2ccc3c(c2)nc(NC(=O)c2ccsc2)n3C[C@H](O)c2ccccc2)CC1 [GW635815]	8%
Cn1ccc2ncnc(Oc3ccc(NC(=O)Nc4ccnc(C(F)(F)F)c4)c(Cl)c3)c21	1%
O=C1NCCc2[nH]c(-c3ccncc3)cc21	71%
Cc1ccc(C(=O)Nc2ccc(Oc3ccc4nc(NC(=O)C5CC5)cn4c3)c(F)c2)c(=O)n1-c1ccccc1	76%
Cc1ccc(Nc2ccnc(Nc3ccc4c(c3)CS(=O)(=O)C4)n2)cc1O.Cl [GW579362]	23%
CN(c1ccccc1CNc1nc(Nc2ccc3c(c2)CC(=O)N3)ncc1C(F)(F)F)S(C)(=O)=O	67%
